# Reference: PubChem BioAssay (NCI)
# This is part of a sample that, as a whole, favours compounds with a hit. Of some 83,000 tested, about 20% had one in any assay.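 Testing used 96-well plates and a 48-hour single-concentration exposure. Example: -40 means 40% of the starting cells died.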 Active and inactive are the calls of the source. Rule for the calls: active = growth percent below 10; inactive = the rest.
# System: DU-145 prostate
# Experiment: NCI-60 one-dose screen, 48 h (100 = growth as untreated, 0 = no growth, -100 = all killed)
# Settings: 10 µM unless noted
row,Compound,growth
1,CCCCCCCCCCCCCCCCC(Br)C(=O)O (stereo unspecified),116% (inactive)
2,COc1cc2nc(Cl)nc(NCCO)c2cc1OC,112% (inactive)
3,CCOC(=O)C1=C(CSC(=S)N(C2CCCCC2)C2CCCCC2)N(C)C(=O)NC1c1ccccc1 (stereo unspecified),46.8% (inactive)
4,CC1=C(C#N)C(C)(C)C(C#N)=C(C)N1,106% (inactive)

# System: K-562 leukemia
# Experiment: as above
# Settings: 10 µM unless noted
row,Compound,growth
1,CCOC(=O)[C@H](CSSc1ncnc2cc[nH]c12)NC(=O)[C@@H](C)c1ccc2cc(OC)ccc2c1,13.5% (inactive)
2,CC(C)C[C@H](NC(=O)Cn1ccc(NCc2ccccc2)cc1=O)B(O)O,15.6% (inactive)
3,COc1ccc(C(=O)c2cc(OC)c(OC)c(OC)c2)cc1/C=C/C(=O)c1ccc(O)cc1,19% (inactive)
4,Cc1cccc(NC(=O)c2sc3nc4c(cc3c2N)CCC4)c1C,13.8% (inactive)
5,COc1cc(-c2cc(/C=C3\CCCCC3=O)[nH]n2)cc(OC)c1OC,79.4% (inactive)
6,COc1cccc(C2CC(=O)Nc3c2c(C)nn3-c2nc3ccccc3[nH]2)c1OC (stereo unspecified),40.9% (inactive)
7,CCNC(=O)C1CCCN1C(=O)C(CCCN=C(N)N)NC(=O)C(CC(C)C)NC(=O)C(CC(C)C)NC(=O)C(Cc1ccc(O)cc1)NC(=O)C(CO)NC(=O)C(Cc1c[nH]c2ccccc12)NC(=O)C(Cc1cnc[nH]1)NC(=O)C1CCC(=O)N1 (stereo unspecified),73.5% (inactive)
8,COc1ccc(-c2nc3sccn3c2-c2ccnc(NCCCNS(=O)(=O)c3ccc(F)cc3)n2)cc1,14.2% (inactive)
9,CCCCCC(=O)OCc1ccccc1,84.9% (inactive)
10,CN(C)c1nc(N)c(N=O)c(N)n1,103% (inactive)
11,COc1ccc(Cn2cc(COc3cc(/C=C/C(=O)c4cc(OC)c(OC)c(OC)c4)ccc3OC)nn2)cc1,12% (inactive)
12,CCOC(=O)C(Cc1ccccc1)n1c(O)c(C=Nc2ccc(C(=O)OCCN(CC)CC)cc2)sc1=O (stereo unspecified),89.3% (inactive)
13,COc1cc(Cn2c(SCC(=O)Nc3ccc(Cl)cc3)nc3ccccc3c2=O)cc(OC)c1OC,45.7% (inactive)
14,Cc1ccc(S(=O)(=O)NCCCNc2nccc(-c3c(-c4ccccc4)nc4sccn34)n2)cc1,15.9% (inactive)
15,Cc1cc(-c2ccccc2)c(C)n1Cc1ccc(Cl)cc1,13% (inactive)
16,CN(C)c1ccc(C2CC(c3ccccc3)=NN2/C=C2\SC(=O)NC2=O)cc1 (stereo unspecified),100% (inactive)

row,Compound,growth
1,C=C1C(=O)O[C@H]2[C@H]1CC/C(COC(=O)NCCc1ccc(OC)cc1)=C\CC[C@@]1(C)O[C@@H]21,2.33% (active)
2,O=C(CCCn1c(=O)c2sc3ccccc3c2n2nnc(-c3ccccc3)c12)NCCc1cnc[nH]1,82.6% (inactive)
3,O=C1c2ccccc2C(=O)c2c1oc1oc3c(c(=O)c21)c(=O)n(-c1ccccc1)c1ccccc31,26.8% (inactive)
4,COc1ccc(Cn2c(SC)nc(=O)n(Cc3ccc(Cl)cc3)c2=O)cc1,92.6% (inactive)
5,COc1cc(CNC(=O)CCSc2nc3ccccc3c(=O)n2Cc2cc(OC)c(OC)c(OC)c2)cc(OC)c1OC,8.67% (active)
6,O=C(COc1ccccc1)N1N=C(c2ccc(Cl)cc2)CC1c1c[nH]c2ccccc12 (stereo unspecified),71.2% (inactive)
7,CC(=O)n1cc([C@H]2CC[C@H](c3cn(C(C)=O)c4ccccc34)c3c2[nH]c2ccccc32)c2ccccc21,69.9% (inactive)
8,CCN(CC)CCCC(C)N=c1cc(Nc2cc(=NC(C)CCCN(CC)CC)c3cc(OC)ccc3o2)oc2ccc(OC)cc12 (stereo unspecified),-38.4% (active)
9,CC1(C)OC2COC3(C(=O)O)OC(C)(C)OC3C2O1 (stereo unspecified),101% (inactive)
10,Cc1ccc(Cn2c(-c3nonc3N)nc3ccccc32)cc1,12.9% (inactive)
11,COc1cc2nc(N3CCC[C@@H](NC4=CC(=O)c5ccccc5C4=O)C3)nc(N)c2cc1OC,-47.1% (active)
12,O=C(Nc1ccc(Cl)cc1)c1cc(-c2ccc(F)cc2)c2sc(=O)[nH]c2n1,10.6% (inactive)
13,Cc1cc(C)c(S(=O)(=O)N2CCN(c3cc4c(cc3F)c(=O)c(C(=O)O)cn4C3CC3)CC2)c(C)c1,63.5% (inactive)
14,O=C(CCCn1c2c(sc3ccccc32)c(=O)n2nnc(-c3ccccc3)c12)NCCc1cnc[nH]1,78.7% (inactive)
15,COc1ccc2c(c1)NC(=O)CN2c1nc(NC2CC2)nc2ccccc12,8.2% (active)
16,C=C1C(=O)O[C@H]2[C@H](O)[C@@H](C)CCC/C(C)=C/CC[C@@]3(C)O[C@@H]3C[C@@H]12,79.2% (inactive)
